{
  "source": "PubChem BioAssay (NCATS)",
  "note": "Results filed as inconclusive are left out. Entries that show only a call come without a potency. Activity calls are given as the source filed them. Calls come from the whole dose curve; as a rule, active = well fitted cell-killing curve with a large enough effect; inconclusive = small, poorly fitted or top-dose-only effect, or effect the other way; inactive = no such curve, though single readings can be large or run the other way. Potency is the fitted concentration of half-maximal effect.",
  "data": [
    {"assay": "qHTS of pediatric cancer cell lines to identify multiple opportunities for drug repurposing: Confirmatory screen for RD cells (AID 1347124);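 note: cells exposed to compound for 48 h before viability readout; nearly all actives have a fitted effect of over 65% in size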", "details": "RD rhabdomyosarcoma cell viability; series mostly up to 45.9 µM", "text": "Drug repurposing or repositioning has been offered as a strategy for drug development in oncology programs. This approach has special potential for childhood cancers and other rare or orphan diseases, where the expected return on new drug development has been a disincentive to pharmaceuticals.\nIn this project we exploit the poly-pharmacology of drugs to discover new indications via phenotypic screening of a panel of 19 well-characterized cell lines derived from solid tumors seen in children and adolescents. The goal is to identify approved drugs with previously unrecognized anticancer properties that has the potential to reveal new mechanisms and biological processes involved in carcinogenesis or drug resistance. We employed a titration-based paradigm (quantitative high-throughput screening or qHTS), where all compounds were tested at multiple concentrations for their effect on cell viability. Concentration-response curves (CRCs) were derived directly from the primary screen, and both potency and efficacy values were used to identify compounds with robust bioactivity profiles. We screened the NIH Chemical Genomics Center (NCGC) Pharmaceutical Collection (NPC) and Mechanism Interrogation Plate (MIPE) small molecule collections of approved and investigational compounds against these cell lines; and measured metabolically active cells after 48 hours of compound treatment as a proxy for cell viability.\nAssay Submitter: Nathalia J. Martinez, National Center for Advancing Translational Sciences, National Institutes of Health, Rockville, MD, USA; email: natalia.martinez@nih.gov\n[1] Shen, M et al. Quantitative high-throughput phenotypic screening of pediatric cancer cell lines identifies multiple opportunities for drug repurposing. Oncotarget 2017 Dec 19;9(4):4758-4772. PMID 29435139.\nThe cells were obtained from University of North Carolina (UNC), Pediatric Preclinical Testing Program (PPT), and Coriell Institute (CI).\nqHTS cell viability assay:\nCells were assayed in growth media at a density of 500-1,000 cells/well. Five microliters of cells were dispensed into 1,536-well, white, solid-bottom, TC-treated plates (Greiner Bio One) using a multidrop dispenser and incubated at 37 degrees C, 5% CO2, under a humidified atmosphere for 5 hours. Twenty-three nanoliters of compounds and controls (neutral control DMSO or positive control bortezomib at final concentration of 2.3 µM) were subsequently transferred by Kalypsys pintool. For primary screens, the MIPE collection was tested at 11-point dilutions (final concentrations range from 0.78 nM to 46 µM) and the NPC collection at 8-point dilutions (final concentrations range from 0.59 nM to 46 µM). Compounds tested in follow-up screens were assayed at 11-point dilutions. Cells were incubated for 48 hours, followed by addition of 3 µL of CellTiter-Glo (Promega). After a 15 min incubation at room temperature, samples were analyzed for luminescence intensity using a ViewLux High-throughput CCD imager equipped with clear filters.", "values": [
      {"smiles": "NC(N)=NN=C(/C=C/c1ccc([N+](=O)[O-])o1)/C=C/c1ccc([N+](=O)[O-])o1", "Potency": "4.14 µM (active)"},
      {"smiles": "CN(C)C(=O)Nc1ccc(Cl)c(Cl)c1", "Potency": "inactive"},
      {"smiles": "CC1CCc2c(N3CCC(O)CC3)c(F)cc3c(=O)c(C(=O)O)cn1c23", "note": "(configuration not stated)", "Potency": "inactive"},
      {"smiles": "CCCCCCCCCCCCOCCOCCOCCOCCOCCOCCOCCOCCOCCO", "Potency": "inactive"},
      {"smiles": "CCN(CC)CCOc1ccc2c(c1)C(=O)c1cc(OCCN(CC)CC)ccc1-2", "Potency": "inactive"},
      {"smiles": "O=[N+]([O-])c1ccc(/C=N\\O)o1", "Potency": "0.414 µM (active)"},
      {"smiles": "Nc1nc(Cl)nc2c1ncn2[C@@H]1O[C@H](CO)[C@@H](O)[C@@H]1F", "Potency": "inactive"},
      {"smiles": "CCN[C@@H]1C[C@H](N)[C@@H](OC2OC(CN)=CCC2N)[C@H](O)[C@H]1O[C@H]1OC[C@](C)(O)[C@H](NC)[C@H]1O", "note": "(some centres not stated)", "activity change, negative = cytotoxic": "11.8% [at 0.556 µM] (inactive)"},
      {"smiles": "COc1ccc(C(=O)c2ccccc2)c(O)c1", "Potency": "inactive"},
      {"smiles": "O=C(CCCN1CC=C(n2c(=O)[nH]c3ccccc32)CC1)c1ccc(F)cc1", "Potency": "inactive"},
      {"smiles": "C[C@@]12C(=O)OC(=O)[C@]1(C)C1CCC2O1", "Potency": "6.57 µM (active)"},
      {"smiles": "O=C(Oc1cccc2cccnc12)c1ccccc1", "Potency": "inactive"}
    ]}
  ]
}
